The supplement of paper PMC6089552
The whole screen tested about 3,200 compounds, of which about 300 (9.4%) showed activity. Only a selection was taken, and actives are over-represented in it overall. Values without a mark were called inactive.

Tested on: A673/TR/shEF
Assay: cell viability (LOESS-normalised, relative to median of negative controls) (log2 ratio); higher = more viable cells (less compound effect), active = hit call of the paper (over 3 MAD below the median)
Details: treatment time: 72 h
Procedure, shortened: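 For three days, A673/TR/shEF Ewing sarcoma cells in 384-well plates (1,500 per well) were treated with library compounds at two or more concentrations or with DMSO controls, after doxycycline had been added or withheld 24 h beforehand to induce EWS-FLI1 shRNA knockdown. Viability was read by CellTiter-Glo luminescence on an Envision reader. The data were LOESS-corrected per plate, divided by the median of negative controls and log2-transformed.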

[1] = 0.25 µM, library screen: screen1, EWS-FLI1 expression: high (no doxycycline)
[2] = 0.25 µM, library screen: screen1, EWS-FLI1 expression: low (doxycycline-induced shRNA knockdown)
[3] = 2.5 µM, library screen: screen1, EWS-FLI1 expression: high (no doxycycline)
[4] = 2.5 µM, library screen: screen1, EWS-FLI1 expression: low (doxycycline-induced shRNA knockdown)
[5] = 0.25 µM, library screen: screen2, EWS-FLI1 expression: high (no doxycycline)
[6] = 0.25 µM, library screen: screen2, EWS-FLI1 expression: low (doxycycline-induced shRNA knockdown)
[7] = 2.5 µM, library screen: screen2, EWS-FLI1 expression: high (no doxycycline)
[8] = 2.5 µM, library screen: screen2, EWS-FLI1 expression: low (doxycycline-induced shRNA knockdown)

## COc1ccc2c(c1)CCC1=CC(=O)CCC12C (stereo not drawn)
[1]
  cell viability (log2): 0.119
[2]
  cell viability (log2): 0.144
[3]
  cell viability (log2): 0.0987
[4]
  cell viability (log2): 0.126

## OC[C@@H](O)[C@@H](O[C@@H]1O[C@H](CO)[C@@H](O)[C@H](O)[C@H]1O)[C@H](O)[C@@H](O)CO
[1]
  cell viability (log2): 0.117
[2]
  cell viability (log2): 0.055
[3]
  cell viability (log2): 0.143
[4]
  cell viability (log2): 0.0198

## NC(N)=NCCN1CCCCCCC1
[1]
  cell viability (log2): 0.086
[2]
  cell viability (log2): 0.0896
[3]
  cell viability (log2): 0.182
[4]
  cell viability (log2): 0.105

## [O-]n1ccccc1=S.[O-]n1ccccc1=S.[Zn+2]
[1]
  cell viability (log2): 0.17
[2]
  cell viability (log2): 0.0708
[3]
  cell viability (log2): -0.205 (active)
[4]
  cell viability (log2): 0.0604

## O=C([O-])[O-].[Ca+2]
[5]
  cell viability (log2): 0.129
[6]
  cell viability (log2): 0.105
[7]
  cell viability (log2): 0.151
[8]
  cell viability (log2): 0.0778

## COc1ccc(CN2CCN(Cc3ccc(OC)c(OC)c3OC)CC2)cc1OC
[1]
  cell viability (log2): 0.061
[2]
  cell viability (log2): 0.00924
[3]
  cell viability (log2): 0.123
[4]
  cell viability (log2): 0.0982

## CC(C)N1C(=O)C(=C2C(=O)N(C)c3ccccc32)SC1=S
[1]
  cell viability (log2): 0.0638
[2]
  cell viability (log2): 0.00946
[3]
  cell viability (log2): 0.0618
[4]
  cell viability (log2): 0.138

## C[C@H]1C(=O)CC[C@@H]2[C@]1(C)CC[C@H]1[C@@]2(C)CC[C@@]2(C)[C@@H]3CC(C)(C)CC[C@]3(C)CC[C@]12C
[1]
  cell viability (log2): 0.031
[2]
  cell viability (log2): 0.0462
[3]
  cell viability (log2): 0.0143
[4]
  cell viability (log2): 0.0816

## O=c1c(O)c(-c2ccc(O)c(O)c2)oc2cc(O)cc(O)c12
0.025 µM, library screen: screen1, EWS-FLI1 expression: high (no doxycycline)
  cell viability (log2): 0.22
0.025 µM, library screen: screen1, EWS-FLI1 expression: low (doxycycline-induced shRNA knockdown)
  cell viability (log2): 0.00571
[1]
  cell viability (log2): 0.112
[2]
  cell viability (log2): 0.018
[5]
  cell viability (log2): 0.12
[6]
  cell viability (log2): 0.0619
[3]
  cell viability (log2): 0.108
[4]
  cell viability (log2): 0.0969
[7]
  cell viability (log2): 0.176
[8]
  cell viability (log2): 0.00939
25 µM, library screen: screen1, EWS-FLI1 expression: high (no doxycycline)
  cell viability (log2): -1.43 (active)
25 µM, library screen: screen1, EWS-FLI1 expression: low (doxycycline-induced shRNA knockdown)
  cell viability (log2): 0.0272

## O=c1c(O)c(-c2cc(O)c(O)c(O)c2)oc2cc(O)cc(O)c12
[1]
  cell viability (log2): 0.0195
[2]
  cell viability (log2): 0.156
[5]
  cell viability (log2): 0.118
[6]
  cell viability (log2): 0.093
[3]
  cell viability (log2): 0.0517
[4]
  cell viability (log2): 0.0582
[7]
  cell viability (log2): 0.111
[8]
  cell viability (log2): 0.0599

## COc1cc(O)c2c(=O)c(O)c(-c3ccc(O)c(O)c3)oc2c1
[1]
  cell viability (log2): -0.00867
[2]
  cell viability (log2): 0.0259
[3]
  cell viability (log2): 0.0453
[4]
  cell viability (log2): 0.0969

## N#Cc1c2c(c(Nc3ccc(O)cc3)n3c1nc1ccccc13)CCC2
[1]
  cell viability (log2): 0.0182
[2]
  cell viability (log2): 0.0391
[3]
  cell viability (log2): 0.0659
[4]
  cell viability (log2): 0.0482

## CCOC(=O)c1c(C)cc(O)cc1O
[1]
  cell viability (log2): 0.0788
[2]
  cell viability (log2): 0.0693
[3]
  cell viability (log2): 0.0357
[4]
  cell viability (log2): 0.0819

## CC1=C(C(=O)OC2CCCC2)C(c2coc3ccccc3c2=O)C2=C(CC(C)(C)CC2=O)N1 (stereo not drawn)
[1]
  cell viability (log2): 0.0783
[2]
  cell viability (log2): 0.0738
[3]
  cell viability (log2): 0.145
[4]
  cell viability (log2): 0.0146

## CN(C)CCN(Cc1ccccc1)c1ccccn1
[1]
  cell viability (log2): 0.0764
[2]
  cell viability (log2): 0.111
[3]
  cell viability (log2): 0.247
[4]
  cell viability (log2): 0.229

## C#CCN(C)CCCOc1ccc(Cl)cc1Cl
[5]
  cell viability (log2): 0.27
[6]
  cell viability (log2): 0.097
[7]
  cell viability (log2): 0.132
[8]
  cell viability (log2): 0.147

## C#CCN(C)Cc1ccccc1
[1]
  cell viability (log2): 0.0858
[2]
  cell viability (log2): 0.0954
[5]
  cell viability (log2): 0.078
[6]
  cell viability (log2): -0.0346
[3]
  cell viability (log2): 0.175
[4]
  cell viability (log2): 0.102
[7]
  cell viability (log2): -1.76 (active)
[8]
  cell viability (log2): -2.08 (active)

## COc1ccc(CN2CCN(Cc3ccc(OC)c(OC)c3OC)CC2)cc1Br
[1]
  cell viability (log2): 0.104
[2]
  cell viability (log2): 0.0582
[3]
  cell viability (log2): 0.0165
[4]
  cell viability (log2): 0.0422

## Cc1ccc(OCC(=O)N2CCC(C)CC2)c(C)c1
[1]
  cell viability (log2): 0.0605
[2]
  cell viability (log2): 0.118
[3]
  cell viability (log2): 0.14
[4]
  cell viability (log2): 0.114

## COc1ccc2c(c1)CCC1=CC(=O)CC[C@@]12C
[1]
  cell viability (log2): 0.0515
[2]
  cell viability (log2): 0.00881
[3]
  cell viability (log2): 0.19
[4]
  cell viability (log2): 0.155

## CC1C2C(CC3C4CC[C@@H]5CC(=O)CC[C@]5(C)C4CC[C@@]32C)OC12CC[C@@H](C)CO2 (stereo partly drawn)
[1]
  cell viability (log2): 0.0621
[2]
  cell viability (log2): 0.0593
[3]
  cell viability (log2): 0.124
[4]
  cell viability (log2): 0.0882

## COCCN1C(=O)/C(=C\c2ccc(-c3ccc(Br)cc3)o2)SC1=S
[1]
  cell viability (log2): 0.0753
[2]
  cell viability (log2): 0.00476
[3]
  cell viability (log2): 0.101
[4]
  cell viability (log2): 0.0615

## CN(Cc1cnc2nc(N)nc(N)c2n1)c1ccc(C(=O)N[C@H](CCC(=O)O)C(=O)O)cc1
[5]
  cell viability (log2): 0.209
[6]
  cell viability (log2): 0.115
[7]
  cell viability (log2): 0.0762
[8]
  cell viability (log2): 0.165
